# Values joined by “and” are separate entries in the source; they are usually repeats but may differ in a detail not shown here. Equal entries are not always repeated. Records with an inconclusive call do not appear. Where a structure was tested more than once in an assay, its records may differ in their call. Active and inactive are the calls of the source. How the source made its calls, unless noted: active means hit-call score of the fitted dose curve at least 0.9, where 1 is the maximum; inconclusive means response in the unintended direction; inactive means score below 0.9.
# Experiments:
# [1] = system: Thyroperoxidase (TPO), gene 54314; assay: CCTE_Simmons_AUR_rTPO: CCTE's Amplex UltraRed Assay for Thyroperoxidase (TPO) Inhibition, Simmons Lab (AID 2283662);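 on AC50: potency for loss of signal meaning inhibition of peroxidase activity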
# Procedure, shortened: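 Cell-free peroxidase activity assay using rat thyroid gland microsomes with excess H2O2 (300 uM) and 25 uM Amplex UltraRed. Compounds tested from 5 nM to 87.5 uM; fluorescence measured after 30 min at 37C, analysed relative to DMSO baseline.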
# [2] = CCTE_Simmons_CellTiterGLO_HEK293T: Viability Assessment in CCTE's Assays for Thyroperoxidase (TPO) Inhibition, Simmons Lab (AID 2283665);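 on AC50: cells exposed to compound for 24 h before readout; actives reduce ATP signal below DMSO vehicle meaning cytotoxicity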
# Procedure, shortened: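 ATP depletion measured in HEK293T cells after 24 h dosing (8 concentrations, 5 nM–87.5 uM final; DMSO 0.5%) using CellTiter-Glo luminescence; curves fit for loss of signal against DMSO baseline.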
# [3] = Tanguay_ZF_120hpf_TR_legacy: (Legacy) Oregon State University Tanguay Lab 120 Hour Post-fertilization zebrafish Assay for Touch Response (AID 2283667)
# Procedure, shortened: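 Binary touch-response call at 120 hpf, analysed as gain of signal versus DMSO baseline. Wild-type 5D larvae, static exposure at 28C, 0.64% DMSO final; 5uM trimethyltin chloride as positive control.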
# [4] = CLD_ACTIN_6hr: CellzDirect (CLD) Gene Expression Assay for Baseline Control (Actin) at 6 hours (AID 2283676);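 further: active means increased actin mRNA relative to DMSO vehicle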
# Procedure, shortened: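 Baseline actin transcript level measured by qNPA (S1 nuclease protection, chemiluminescence) in human hepatocyte cultures 6 h after chemical exposure; 0.2% DMSO vehicle as reference, cytotoxicity noted from morphology.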
# [5] = read-out: glucuronosyltransferase (UGT1A1), UGT1A1 (gene 54658); assay: CLD_UGT1A1_6hr: CellzDirect (CLD) Gene Expression Assay for glucuronosyltransferase (UGT1A1) at 6 hours (AID 2283672)
# Procedure, shortened: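 UGT1A1 mRNA induction, read by quantitative nuclease protection assay, 6 h after dosing primary human hepatocytes (two donors, 0.2% DMSO vehicle). Gain of signal fitted relative to vehicle.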
# [6] = read-out: ABC Transporter (ABCB11), ABCB11 (gene 8647); assay: CLD_ABCB11_6hr: CellzDirect (CLD) Gene Expression Assay for ABC Transporter (ABCB11) at 6 hours (AID 2283675);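 further: hits raise ABCB11 mRNA level so AC50 marks induction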
# Procedure, shortened: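 Read-out was ABCB11 mRNA gain of signal by quantitative nuclease protection assay, relative to 0.2% DMSO vehicle, 6 h post-dose. Cells were primary human hepatocytes from two donors, treated across multiple concentrations; phase-contrast cytotoxicity noted yes/no.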
# [7] = read-out: Cytochrome P450 (CYP24A1_1), CYP24A1 (gene 1591); assay: LTEA_HepaRG_CYP24A1_1: Life Technologies and Expression Analysis (LTEA) Assay for Cytochrome P450 (CYP24A1_1) using HepaRG (AID 2283671; active means hit-call score of the fitted dose curve at least 0.9, where 1 is the maximum; inactive means score below 0.9); details: mRNA level, 48 h; actives raise or lower the signal
# Procedure, shortened: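 Readout is CYP24A1 transcript level by qRT-PCR, normalized to three housekeeping genes, with gain or loss of signal fitted against 0.5% DMSO. Human HepaRG cells received compound for 48 h at up to 100 uM.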
# [8] = read-out: xenobiotic metabolism (CYP1A1), CYP1A1 (gene 1543); assay: CLD_CYP1A1_24hr: CellzDirect (CLD) Gene Expression Assay for xenobiotic metabolism (CYP1A1) at 24 hours (AID 2283673);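 further: CYP1A1 mRNA level by quantitative nuclease protection with chemiluminescence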
# Procedure, shortened: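 Transcript levels were read at 24 h by qNPA chemiluminescence in human liver primary cells. Cells got daily fresh dosing at multiple concentrations (vehicle 0.2% DMSO). Induction fitted upward against DMSO; phase-contrast cytotoxicity annotated.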
# [9] = read-out: ABC Transporter (ABCB11), ABCB11 (gene 8647); assay: CLD_ABCB11_24hr: CellzDirect (CLD) Gene Expression Assay for ABC Transporter (ABCB11) at 24 hours (AID 2283674; active means hit-call score of the fitted dose curve at least 0.9, where 1 is the maximum; inactive means score below 0.9)
# Procedure, shortened: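 ABCB11 transcript was quantified by qNPA chemiluminescence in cultured human liver hepatocytes 24 hours after dosing. Fresh dosing solutions were applied on consecutive days, against a 0.2% DMSO vehicle. Cytotoxicity was noted by phase-contrast morphology.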
# [10] = read-out: xenobiotic metabolism (CYP1A2), CYP1A2 (gene 1544); assay: CLD_CYP1A2_6hr: CellzDirect (CLD) Gene Expression Assay for xenobiotic metabolism (CYP1A2) at 6 hours (AID 2283663);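 on AC50: potency is for induction meaning a rise in mRNA above DMSO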
# Procedure, shortened: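 mRNA levels quantified by quantitative nuclease protection assay with chemiluminescence, 6 h after dosing human primary hepatocyte cultures (two donors) across several concentrations, vehicle 0.2% DMSO. Induction fitted upward versus DMSO; phase-contrast cytotoxicity annotated.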
smiles,measurement,setting,value
CCCC1COC(Cn2cncn2)(c2ccc(Cl)cc2Cl)O1 (stereo not drawn),outcome,[1],inactive
same,AC50,[2],79.7 µM (active)
same,AC50,[3],9.51 µM (active)
same,outcome,[4],inactive
C=CCC1=C(C)[C@@H](OC(=O)[C@@H]2[C@@H](C=C(C)C)C2(C)C)CC1=O,AC50,[1],54 µM (active)
same,AC50,[2],42.5 µM (active)
same,outcome,[3],inactive
same,outcome,[5],inactive
same,outcome,[6],inactive
C=CC1(C)OC(=O)N(c2cc(Cl)cc(Cl)c2)C1=O (stereo not drawn),outcome,[3],inactive
same,outcome,[7],inactive
same,AC50,[8],0.317 µM (active)
same,outcome,[9],inactive
same,outcome,[4],inactive
CNC(=S)S,AC50,[1],22 µM (active) and 23 µM (active)
same,outcome,[2],inactive
same,outcome,[3],inactive
same,outcome,[6],inactive
COC(=O)C=C(C)OP(=O)(OC)OC,AC50,[1],14 µM (active)
same,outcome,[2],inactive
same,outcome,[3],inactive
same,outcome,[6],inactive
same,outcome,[4],inactive
N#CC(CCc1ccc(Cl)cc1)(Cn1cncn1)c1ccccc1 (stereo not drawn),outcome,[3],inactive
CN(C)C(=S)SSC(=S)N(C)C,outcome,[1],inactive
same,AC50,[2],40.2 µM (active)
same,AC50,[3],3.26 µM (active)
same,outcome,[9],inactive
same,outcome,[6],inactive
same,outcome,[4],inactive
COc1cnc(OC)n2nc(NS(=O)(=O)c3c(OCC(F)F)cccc3C(F)(F)F)nc12,AC50,[10],0.255 µM (active)
same,outcome,[4],inactive
CCOP(=S)(OCC)SCn1c(=O)oc2cc(Cl)ccc21,AC50,[1],2.18 µM (active)
same,AC50,[2],67.4 µM (active)
same,outcome,[3],inactive
same,outcome,[6],inactive
OC(c1ccc(Cl)cc1)(c1cncnc1)c1ccccc1Cl (stereo not drawn),outcome,[3],inactive
same,outcome,[7],inactive
same,outcome,[6],inactive
same,outcome,[4],inactive
N#Cc1cc(Br)c(O)c(Br)c1,outcome,[10],inactive
same,outcome,[3],inactive
same,outcome,[5],inactive
same,outcome,[6],inactive
same,outcome,[4],inactive
CO/C=C(/C(=O)OC)c1ccccc1Oc1cc(Oc2ccccc2C#N)ncn1,AC50,[3],4.04 µM (active)
same,outcome,[3],inactive
same,outcome,[7],inactive
same,outcome,[5],inactive
same,outcome,[6],inactive
same,outcome,[4],inactive
C=CCC1=C(C)C(OC(=O)C2C(C=C(C)C)C2(C)C)CC1=O (stereo not drawn),AC50,[1],33.6 µM (active)
same,AC50,[2],54.1 µM (active)
same,outcome,[3],inactive
same,outcome,[5],inactive
same,outcome,[4],inactive
COP(N)(=O)SC (stereo not drawn),AC50,[1],30.6 µM (active)
same,outcome,[10],inactive
same,outcome,[6],inactive
same,outcome,[4],inactive
CC1=C(C(=O)Nc2ccccc2)SCCO1,AC50,[1],5.33 µM (active)
same,outcome,[3],inactive
CCOC(=O)CC(SP(=S)(OC)OC)C(=O)OCC (stereo not drawn),AC50,[1],3.4 µM (active)
same,outcome,[2],inactive
same,AC50,[3],26.5 µM (active)
same,outcome,[6],inactive
CCCN(CCC)c1c([N+](=O)[O-])cc(S(N)(=O)=O)cc1[N+](=O)[O-],outcome,[1],inactive
same,AC50,[2],27.1 µM (active) [middle of 5 runs]
same,outcome,[3],inactive
same,outcome,[9],inactive
same,outcome,[6],inactive
CC1COC(Cn2cncn2)(c2ccc(Oc3ccc(Cl)cc3)cc2Cl)O1 (stereo not drawn),outcome,[1],inactive
same,AC50,[2],27.9 µM (active)
same,outcome,[3],inactive
same,outcome,[4],inactive
CCc1nn(C)c(C(=O)NCc2ccc(C(C)(C)C)cc2)c1Cl,AC50,[10],20 µM (active)
same,outcome,[3],inactive
same,AC50,[9],34.8 µM (active)
same,outcome,[6],inactive
same,outcome,[4],inactive
COP(=S)(OC)Oc1nc(Cl)c(Cl)cc1Cl,AC50,[1],4.62 µM (active)
same,AC50,[2],85.6 µM (active)
same,AC50,[3],97.7 µM (active)
same,outcome,[9],inactive
same,outcome,[6],inactive
same,outcome,[4],inactive
Oc1ccccc1-c1ccccc1,AC50,[1],35.2 µM (active)
same,AC50,[2],97.1 µM (active)
same,outcome,[3],inactive
same,outcome,[9],inactive
same,outcome,[6],inactive
O=C(Nc1ccccc1)Nc1ccnc(Cl)c1,AC50,[1],27.6 µM (active)
same,AC50,[2],53.8 µM (active)
same,outcome,[3],inactive
same,outcome,[4],inactive
O=C(O)c1nc(Cl)ccc1Cl,outcome,[1],inactive
same,outcome,[3],inactive
same,AC50,[8],7.87 µM (active)
same,outcome,[9],inactive
same,outcome,[6],inactive
same,outcome,[4],inactive
CCCCNC(=O)n1c(NC(=O)OC)nc2ccccc21,outcome,[1],inactive
same,outcome,[2],inactive
same,AC50,[3],19.2 µM (active)
same,AC50,[8],20 µM (active)
same,outcome,[6],inactive
same,outcome,[4],inactive
O=C(O)COc1nc(Cl)c(Cl)cc1Cl,outcome,[3],inactive
CON(C)C(=O)Nc1ccc(Cl)c(Cl)c1,AC50,[1],35 µM (active)
same,outcome,[2],inactive
same,outcome,[3],inactive
same,AC50,[8],1.82 µM (active)
CCCCC(CC)COC(=O)c1ccccc1C(=O)OCC(CC)CCCC (stereo not drawn),outcome,[3],inactive
same,outcome,[9],inactive
same,outcome,[6],inactive
COC(=O)N(OC)c1ccccc1COc1ccn(-c2ccc(Cl)cc2)n1,outcome,[3],inactive
same,AC50,[8],1.9 µM (active)
same,AC50,[9],6.18 µM (active)
same,outcome,[6],inactive
CC(C)Oc1cc(-n2nc(C(C)(C)C)oc2=O)c(Cl)cc1Cl,outcome,[3],inactive
same,outcome,[4],inactive
N#Cc1nn(-c2c(Cl)cc(C(F)(F)F)cc2Cl)c(N)c1S(=O)C(F)(F)F (stereo not drawn),outcome,[3],inactive
same,outcome,[6],inactive
Cc1ccc(-c2c(Cl)nc(C#N)n2S(=O)(=O)N(C)C)cc1,outcome,[3],inactive
same,outcome,[6],inactive
same,outcome,[4],inactive
COc1nc(C)nc(NC(=O)NS(=O)(=O)c2ccccc2CCC(F)(F)F)n1,outcome,[9],inactive
same,outcome,[6],inactive
same,outcome,[4],inactive
CS/C(C)=N/OC(=O)N(C)SN(C)C(=O)O/N=C(\C)SC,outcome,[3],inactive
same,outcome,[6],inactive
same,outcome,[4],inactive
CCOC(=O)C(Cl)Cc1cc(-n2nc(C)n(C(F)F)c2=O)c(F)cc1Cl (stereo not drawn),AC50,[3],17 µM (active)
same,outcome,[5],inactive
same,outcome,[6],inactive
CC(C)(C)c1ccc(CSc2cnn(C(C)(C)C)c(=O)c2Cl)cc1,outcome,[3],inactive
same,outcome,[9],inactive
same,outcome,[6],inactive
same,outcome,[4],inactive
Cc1cc(Cl)ccc1OCC(=O)O,outcome,[3],inactive
same,outcome,[4],inactive
CCNc1nc(Cl)nc(NCC)n1,outcome,[3],inactive
same,outcome,[4],inactive
COC(=O)C(C)Oc1ccc(Oc2ccc(Cl)cc2Cl)cc1 (stereo not drawn),outcome,[3],inactive
same,outcome,[5],inactive
same,outcome,[9],inactive
same,outcome,[6],inactive
same,outcome,[4],inactive
CC(C)C1(C)N=C(c2nc3ccccc3cc2C(=O)O)NC1=O (stereo not drawn),outcome,[3],inactive
same,outcome,[8],inactive
same,outcome,[4],inactive
C#CCOS(=O)OC1CCCCC1Oc1ccc(C(C)(C)C)cc1 (stereo not drawn),outcome,[3],inactive
same,outcome,[9],inactive
same,outcome,[6],inactive
same,outcome,[4],inactive
Cc1c(F)c(F)c(COC(=O)C2C(/C=C(\Cl)C(F)(F)F)C2(C)C)c(F)c1F (stereo not drawn),AC50,[3],3.23 µM (active)
same,outcome,[6],inactive
same,outcome,[4],inactive
CCON=C(CC)C1=C(O)CC(c2c(C)cc(C)cc2C)CC1=O (stereo not drawn),outcome,[3],inactive
same,outcome,[8],inactive
same,outcome,[6],inactive
same,outcome,[4],inactive
Fc1ccc(Oc2ccnc3cc(Cl)cc(Cl)c23)cc1,outcome,[3],inactive
same,AC50,[8],2.49 µM (active)
CCOc1cc(Oc2ccc(C(F)(F)F)cc2Cl)ccc1[N+](=O)[O-],outcome,[3],inactive
same,outcome,[5],inactive
same,AC50,[8],4.84 µM (active)
same,outcome,[6],inactive
CNC(=O)ON=CC(C)(C)SC,AC50,[3],21 µM (active)
same,outcome,[4],inactive
COc1nc(C)nc(NC(=O)NS(=O)(=O)c2ccccc2Cl)n1,outcome,[8],inactive
same,outcome,[9],inactive
same,outcome,[6],inactive
same,outcome,[4],inactive
COc1ccc(C(c2ccc(OC)cc2)C(Cl)(Cl)Cl)cc1,outcome,[3],inactive
same,outcome,[6],inactive
CCCCNC(=O)OCC#CI,outcome,[3],inactive
same,outcome,[6],inactive
CCNc1nc(Cl)nc(NC(C)C)n1,outcome,[3],inactive
same,AC50,[8],4.27 µM (active)
CCCCOC(=O)c1ccccc1C(=O)OCCCC,outcome,[3],inactive
same,outcome,[9],inactive
same,outcome,[6],inactive
same,outcome,[4],inactive
COc1nc(NC(C)C)nc(NC(C)C)n1,outcome,[3],inactive
same,outcome,[4],inactive
CC(Oc1ccc(Cl)cc1Cl)C(=O)O (stereo not drawn),outcome,[8],inactive
same,outcome,[6],inactive
same,outcome,[4],inactive
COC(=O)c1ccccc1C(=O)OC,outcome,[3],inactive
same,outcome,[9],inactive
same,outcome,[6],inactive
same,outcome,[4],inactive
